The whole screen tested about 400,000 compounds, of which about 2,100 (0.53%) were called active. Another 14% or so got no clear call; they are omitted. No rule for the calls is given here. The full list was thinned out, with actives kept by preference.

In the assay the target is Ataxin-2 (Homo sapiens) (UniProt Q99700). As to the kind of experiment: qHTS for Inhibitors of ATXN expression. Type of assay: functional. Background: In qHTS, concentration-response curves come from the screen itself.
Chain of Ataxin-2 (Homo sapiens) (Q99700 whole entry): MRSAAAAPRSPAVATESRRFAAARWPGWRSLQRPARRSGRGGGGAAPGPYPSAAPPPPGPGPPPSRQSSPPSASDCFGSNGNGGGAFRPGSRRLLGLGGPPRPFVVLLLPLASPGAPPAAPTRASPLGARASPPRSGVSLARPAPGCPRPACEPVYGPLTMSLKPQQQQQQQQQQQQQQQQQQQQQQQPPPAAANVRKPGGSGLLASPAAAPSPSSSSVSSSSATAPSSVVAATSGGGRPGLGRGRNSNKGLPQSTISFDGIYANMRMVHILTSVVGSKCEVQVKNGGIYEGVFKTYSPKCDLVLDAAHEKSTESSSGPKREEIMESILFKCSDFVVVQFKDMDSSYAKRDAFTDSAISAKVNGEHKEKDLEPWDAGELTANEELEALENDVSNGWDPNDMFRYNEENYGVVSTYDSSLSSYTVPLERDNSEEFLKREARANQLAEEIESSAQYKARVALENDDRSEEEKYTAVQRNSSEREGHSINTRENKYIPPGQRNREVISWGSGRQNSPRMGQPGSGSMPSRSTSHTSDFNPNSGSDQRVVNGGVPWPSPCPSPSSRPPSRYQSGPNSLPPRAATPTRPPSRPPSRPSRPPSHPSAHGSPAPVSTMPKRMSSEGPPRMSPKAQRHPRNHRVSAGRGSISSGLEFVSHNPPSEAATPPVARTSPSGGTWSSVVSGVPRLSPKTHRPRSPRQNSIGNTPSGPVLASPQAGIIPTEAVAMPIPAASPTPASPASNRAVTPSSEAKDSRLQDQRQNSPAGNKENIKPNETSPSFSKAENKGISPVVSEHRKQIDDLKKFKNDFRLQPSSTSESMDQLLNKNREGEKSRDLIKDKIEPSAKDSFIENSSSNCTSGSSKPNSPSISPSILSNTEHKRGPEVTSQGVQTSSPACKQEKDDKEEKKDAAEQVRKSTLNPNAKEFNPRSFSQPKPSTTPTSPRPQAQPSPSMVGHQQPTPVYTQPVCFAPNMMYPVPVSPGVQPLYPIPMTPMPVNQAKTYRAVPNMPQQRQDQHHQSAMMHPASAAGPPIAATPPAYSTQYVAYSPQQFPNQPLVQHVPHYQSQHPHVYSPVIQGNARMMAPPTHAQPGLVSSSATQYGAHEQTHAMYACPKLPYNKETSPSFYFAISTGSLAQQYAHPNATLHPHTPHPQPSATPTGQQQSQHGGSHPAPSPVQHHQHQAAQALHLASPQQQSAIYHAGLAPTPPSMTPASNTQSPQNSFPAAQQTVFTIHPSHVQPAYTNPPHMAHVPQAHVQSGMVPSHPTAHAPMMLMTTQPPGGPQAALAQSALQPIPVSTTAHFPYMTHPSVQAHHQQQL
For `Cc1cc(C)c(OCCN2CCOCC2)c(Cl)c1`, the Potency result was “inactive”.
The same measure for `Sc1nc(-c2ccccc2)cn1/N=C/c1ccccc1Br`: “inactive”; for `CCC(C)n1c(=N)c(C(=O)NCc2ccccc2)cc2c(=O)n3cc(C)ccc3nc21` (configuration not stated): “inactive”; for `Cc1c(C(=O)Cc2ccccc2)n(C)c2ccccc12`: “inactive”.
The same measure for `Cc1cccn2c(=O)c3cc(C#N)/c(=N\C(=O)c4ccncc4)n(CCCOC(C)C)c3nc12`: “inactive”; for `Cc1ccccc1Nc1c(-c2ccc(N3CCOCC3)cc2)nc2cccc(C)n12`: 22.4 µM (active).
Turning to `CC(C)(C)c1ccc(OCC(=O)NNC(=O)Nc2ccccc2)cc1`, the Potency result is “inactive”.
The same measure for `CN1CCN(c2nc(-c3cccnc3)nc3scc(-c4ccccc4)c23)CC1`: “inactive”; for `Cc1cccn2c(=O)c3cc(C(=O)NC(C)c4ccccc4)c(=N)n(CCCO)c3nc12` (configuration not stated): “inactive”; for `CC(C)OCCCn1/c(=N/C(=O)c2cccs2)c(C#N)cc2c(=O)n3ccccc3nc21`: “inactive”.
The same measure for `OC(COc1ccc(Cl)cc1)CSc1ccccn1` (configuration not stated): “inactive”; for `O=C(NCc1ccc2c(c1)OCO2)c1nc(Cn2ccc([N+](=O)[O-])n2)no1`: “inactive”; for `O=S(=O)([N-]c1nc2ccccc2nc1-[n+]1ccn(Cc2ccccc2)c1)c1ccccc1`: “inactive”.
For the compound `O=c1ccc2cc(O)c(O)cc2o1`, the Potency entry is “inactive”.
The same measure for `Cc1cccc(N2CCN(C(=O)c3cc4c(=O)n(C)c5ccccc5c4n3C)CC2C)c1` (configuration not stated): 39.8 µM (active); for `COc1ccc(Cc2c(-c3ccc(OC)c(OC)c3)nc3c(C)cc(Br)cn23)c(C)c1`: 20 µM (active); for `CC(=O)n1cc(C(C[N+](=O)[O-])SCCN)c2ccccc21` (configuration not stated): 22.4 µM (active).
The same measure for `O=Cc1cn(CC(=O)N2CCc3ccccc32)c2ccccc12`: “inactive”; for `CCOC(=O)c1cc2c(=O)n3ccccc3nc2n(CC2CCCO2)/c1=N\C(=O)c1ccc(OC)cc1OC` (configuration not stated): “inactive”; for `CCc1nnc(NC(=O)c2ccc(Br)o2)s1`: “inactive”.
The same measure for `COc1ccc(C(=O)NCC(=O)OCC(=O)NCc2ccco2)cc1`: “inactive”; for `CCN(c1ccccc1)S(=O)(=O)c1ccc(Cl)c(C(=O)N2CCCC2)c1`: “inactive”; for `Cc1ccc(C(=O)CC(=O)c2ccc(C)cc2O)cc1`: “inactive”.
In the case of `CCOC(=O)C[n+]1ccc2c([nH]c3ccccc32)c1C`, the Potency result is “inactive”.
The same measure for `COCCNc1nc(NCc2ccc(C(C)C)cc2)c2sccc2n1`: 35.5 µM (active); for `CCc1ccc(NC(=O)N(Cc2cn(CC)c3ccccc23)C2CCCCC2)cc1`: 35.5 µM (active).
The same measure for `Cc1ccc(-c2cc(C(=O)NCC3(N(C)C)CCCCC3)c3ccccc3n2)o1`: “inactive”; for `Cc1nc(-c2ccc(S(=O)(=O)Oc3ccc(Cl)cc3Cl)s2)cs1`: “inactive”; for `CCOC(=O)c1cc2c(=O)n3ccccc3nc2n(Cc2ccco2)/c1=N\C(=O)c1ccc(C)c(C)c1`: “inactive”.
Take `Cc1cc(C)cc(CC2CC(=O)N(c3cc(C)ccc3C)C2=O)c1` (configuration not stated): the Potency result is “inactive”.
The same measure for `Cc1cc(C)c(C(=O)CSc2nc(C)cc(C)c2C(N)=O)c(C)c1`: “inactive”; for `CC1=C(C(=O)N(C(C)C)C(C)C)CC(CC(=O)NCCCCc2ccccc2)C(=O)N1CCC1=CCCCC1` (configuration not stated): 39.8 µM (active); for `Cc1ccc(C2OC34CCCCCC3C(C#N)(C(=N)O4)C2(C#N)C#N)cc1` (configuration not stated): “inactive”.
For `OCc1ccc(N=Nc2ccccc2)cc1`, the Potency entry was “inactive”.
The same measure for `Cc1ccc2cc(C#N)c(NCCN=C(S)NCCCN3CCOCC3)nc2c1`: “inactive”.
The same measure for `O=[N+]([O-])c1ccc2c(c1)c1ccccc1n2CCO`: “inactive”.
The same measure for `Cc1ccc(C(=O)Nc2ccc(S(=O)(=O)Nc3ncccn3)cc2)cc1[N+](=O)[O-]`: “inactive”; for `CCC(NC(C)C)C(O)c1ccc(O)c2[nH]c(=O)ccc12` (configuration not stated): “inactive”; for `Cc1cc(N2CCOCC2)ccc1/C=C1/SC(=O)NC1=O`: “inactive”.
For `C#CCOc1ccc(C2C(C#N)=C(N)Oc3cc(O)ccc32)cc1` (configuration not stated), the Potency entry was “inactive”.
The same measure for `Cc1cc(C)cc(NC(=O)C2CCCN(C(=O)c3cnn(-c4ccccc4)c3-n3cccc3)C2)c1` (configuration not stated): 20 µM (active); for `CCCCN(CCCC)CC(O)Cn1c2ccccc2c(=O)c2ccccc21` (configuration not stated): “inactive”.
As to `O=C(c1cnn(C(=O)c2ccco2)c1)c1ccccc1O`, the Potency result was “inactive”.
`O=C(COc1ccc(F)cc1Cl)NC1CCCCCC1`: the Potency result is “inactive”.
The same measure for `CC(=O)c1sc(Nc2nc3cc4c(cc3s2)OCO4)nc1C`: “inactive”; for `Cc1[nH]c2ccccc2c1SCC(=O)N1CCCCC1`: “inactive”.
As to `Cc1nc(NC(=O)CSc2nnc(C3CC3)n2C)sc1C`, the Potency entry was “inactive”.
The same measure for `Cc1cc(C)nc(OC(C(=O)O)C(OCCc2ccccc2)(c2ccc(F)cc2)c2ccc(F)cc2)n1` (configuration not stated): “inactive”; for `FC(F)(F)c1cc(-c2cccs2)nc2ncnn12`: “inactive”.
For `CCCc1ccc(C(=O)NNc2cc(Cl)ccc2Cl)cc1`, the Potency result was “inactive”.
In the case of `Cc1ccc(S(=O)(=O)c2c(N)n(-c3ccccc3)c3nc4ccccc4nc23)cc1`, the Potency entry was “inactive”.
On to `Cc1cc(F)ccc1S(=O)(=O)Nc1ccccc1C(=O)Nc1ccccc1-c1nc2ccccc2[nH]1`, for which the Potency was 39.8 µM (active).
The same measure for `CCCCNC(=O)NNc1nc(Cl)cc(C)c1C#N`: “inactive”; for `N#Cc1c(-c2ccncc2)cc(-c2ccc(F)cc2)nc1N`: “inactive”; for `O=C(CSc1nc2ccccc2n1Cc1ccc(Cl)cc1)N/N=C/c1ccc(C(=O)O)cc1`: “inactive”.
The same measure for `C=CCNC(=S)N/N=C(\C)c1ccccn1`: 2.51 µM (active); for `Cc1nc(N/C(N)=N/C(=O)NC2CCCCC2)nc2ccccc12`: 20 µM (active).
The same measure for `COc1ccc(NC(=O)c2ccc(NC(=O)CN3CCN(c4ccc(O)cc4)CC3)cc2)cc1`: 31.6 µM (active); for `C=CCN(C(=O)CSc1nc2ccsc2c(=O)n1Cc1ccccn1)c1ccccc1`: “inactive”; for `COc1ccc(-c2c(C)c3ccc(O)c(CN4CCCCC4)c3oc2=O)cc1OC`: “inactive”.
As for `O=C1c2[nH]nc(-c3ccc(Br)cc3)c2C(c2cccc(O)c2)N1c1ccc(Cl)cc1` (configuration not stated), the Potency is 28.2 µM (active).
The same measure for `CC1CN(C(=O)c2cc3c(=O)n4ccccc4nc3n2C)CC(C)O1` (configuration not stated): “inactive”; for `CC(=O)c1ccccc1NC(=O)COC(=O)CN1C(=O)C2CCCCC2C1=O` (configuration not stated): “inactive”; for `O=C1C(Cl)=C(NC2CCCCC2)C(=O)N1Cc1ccccc1`: “inactive”.
As for `COc1cccc(-c2csc(/C(C#N)=C/Nc3cc4oc5ccccc5c4cc3OC)n2)c1`, the Potency entry was “inactive”.
Consider `CCN(CC)C(=O)[C@H]1CC(CC(=O)NCc2cccc(C(F)(F)F)c2)C(=O)N2CCc3c([nH]c4ccccc34)[C@]12C` (some centres not stated), for which the Potency is 22.4 µM (active).
The same measure for `O=C(CC1C(=O)NCCN1C(=O)Nc1ccc(F)cc1)Nc1ccc(F)cc1` (configuration not stated): “inactive”; for `Cc1cccn2c(=O)c3cc(C(=O)NCC4CCCO4)c(=N)n(CCc4ccccc4)c3nc12` (configuration not stated): “inactive”; for `CC1=CC2=NC(=O)/C(=C/c3coc4ccccc4c3=O)C(=N)N2O1`: “inactive”.
The same measure for `Nc1cccc2c1C(=O)N(C(=O)c1ccco1)C2=O`: “inactive”; for `Cn1c(SCC(=O)NCC2CCCO2)ncc(C(=O)Nc2ccc(Cl)cc2)c1=O` (configuration not stated): 35.5 µM (active); for `COc1ccc(N2C(=O)CC(N3CCN(c4ccccc4)CC3)C2=O)cc1` (configuration not stated): “inactive”.
In the case of `Cc1ccc(-c2nc3ccc(C)cn3c2Cc2cccc(F)c2)cc1`, the Potency is 35.5 µM (active).
The same measure for `CC1(C(=O)NNC(=O)c2ccc(=O)oc2)CC1Br` (configuration not stated): “inactive”; for `C[C@H](CO)N1C[C@H](C)[C@@H](CN(C)S(=O)(=O)c2ccc(-c3ccccc3)cc2)OCc2cn(nn2)CCCC1=O`: “inactive”.
With `CC(C)c1ccc(/C=C(\NC(=O)c2ccccc2)C(=O)NCCCn2ccnc2)cc1`, the Potency result was “inactive”.
Turning to `CC(C)(C)NC(=O)C(c1ccc(-c2ccccc2)cc1)N(C[C@H]1CC[C@@H]([C@@H]2CC[C@H](CO)O2)O1)C(=O)c1ccc(-c2ccccc2)cc1` (some centres not stated), the Potency is 35.5 µM (active).
For the compound `O=S(=O)(O)c1ccc(N2N=C(c3ccccc3)CC2c2ccccc2)cc1` (configuration not stated), the Potency entry was “inactive”.
As for `O=C(O)c1cccc(Nc2nc(-c3cc4ccccc4oc3=O)cs2)c1`, the Potency entry is “inactive”.
The same measure for `Nc1ccc(Cn2ccc3c4c(N)nc(N)nc4ccc32)cc1`: 29.9 µM (active); for `COc1cc(/C=C/C(=O)O)ccc1OS(=O)(=O)c1cc(C)ccc1C`: “inactive”.
The same measure for `Cc1ccsc1/C=C1\Oc2cc(O)ccc2C1=O`: “inactive”.
For the compound `CCOC(=O)c1c(-c2ccccc2)oc2ccc(OCC(O)CNCCN(C)C)cc12` (configuration not stated), the Potency entry was “inactive”.
The same measure for `O=C(N/N=C/C(Br)=C/c1ccccc1)c1ccncc1`: 31.6 µM (active); for `CC(C)OC(=O)c1ccc(NCc2cc(O)ccc2O)cc1Cl`: 20 µM (active); for `CNc1nc(N)c([N+](=O)[O-])c(NCC2CCCO2)n1` (configuration not stated): “inactive”.
The same measure for `O=C(COc1ccccc1Br)NCCC1=CCCCC1`: “inactive”; for `COc1ccc(-n2sc3ccccc3c2=O)cc1`: 22.4 µM (active).
The same measure for `NC(=NOC(=O)Cc1ccccc1[N+](=O)[O-])c1cccc(Br)c1`: “inactive”.
In the case of `ClCc1nnc(-c2cc3c(s2)CCCC3)o1`, the Potency was 39.8 µM (active).
Consider `O=C(NN=Cc1cc([N+](=O)[O-])ccc1O)c1cccc2ccccc12`, for which the Potency is 33.6 µM (active).
The same measure for `C1=C/C(=N\C2CCCCC2)C=C2C1=NC13CCCCC1CC1=C(CCCC1)N23` (configuration not stated): 35.5 µM (active); for `C[C@@H]1O[C@H](O[C@@H]2[C@H](C)O[C@H](O[C@@H]3[C@H](C)O[C@H](O[C@H]4CC[C@]5(C)[C@@H](CC[C@@H]6[C@H]5C[C@@H](O)[C@]5(C)[C@@H](C7=CC(=O)OC7)CC[C@]65O)C4)C[C@@H]3O)C[C@@H]2O)C[C@H](O)[C@@H]1O`: 0.224 µM (active).
The same measure for `CCCCC[C@@H](/C=C/C1C(=O)C=C[C@H]1C/C=C\CCCC(=O)OC)OC(C)=O` (some centres not stated): 35.5 µM (active); for `CCOC(=O)CSC1=N/C(=C/c2ccc(-n3cncn3)cc2)C(=O)N1C(C)=O`: “inactive”; for `COc1ccccc1CNC(=O)C(C)Sc1ccc(C)cc1` (configuration not stated): “inactive”.
The same measure for `CC(CCc1ccccc1)NCC(O)c1cccc([N+](=O)[O-])c1` (configuration not stated): “inactive”.
